Only some compounds are listed: those with a hit (about 2.3% of all), similar ones and a draw of the others.
CHT inh – human CHT choline transport inhibition. Q9GZV3. CHT-expressing cells, membrane potential dye, choline response; hits give low values. B-score at 10 µM. 0.86% of 310,000 active. AID 488975;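 active = B-score over 3 SD under the library average, and starting fluorescence ratio not unusually high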;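 note: choline stimulus applied at its EC90 after an EC20 pre-addition; B-score computed on integrated fluorescence ratio after choline addition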
CHT allo act – allosteric activators of human choline transporter CHT; CHT-expressing cells, membrane potential dye, choline EC20; hits give high values; LV-AA mutant CHT in HEK293 cells; B-score at 10 µM; 0.49% of 310,000 active;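 active = initial fluorescence not abnormally high and integrated response B-score, plate-corrected, over 3 SD above library mean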
TMEM16A act – activators or potentiators of mouse TMEM16A chloride channel; HEK293 TMEM16A/YFP-H148Q/I152L, iodide quench fluorescence; hits give low values; AID 623877; 0.3% of 340,000 active; Q8BHY3; B-score at 10 µM;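 active = fluorescence-ratio B-score plate-corrected deviation score at least 3 library SD below zero, with starting fluorescence score within 5 deviations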;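 note: channel opened by trigger with iodide after compound preincubation; score built on the fluorescence ratio of max minus min over baseline; more negative score means more quench and so TMEM16A activation or potentiation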
Target sequence (Q8BHY3 whole entry, looked up): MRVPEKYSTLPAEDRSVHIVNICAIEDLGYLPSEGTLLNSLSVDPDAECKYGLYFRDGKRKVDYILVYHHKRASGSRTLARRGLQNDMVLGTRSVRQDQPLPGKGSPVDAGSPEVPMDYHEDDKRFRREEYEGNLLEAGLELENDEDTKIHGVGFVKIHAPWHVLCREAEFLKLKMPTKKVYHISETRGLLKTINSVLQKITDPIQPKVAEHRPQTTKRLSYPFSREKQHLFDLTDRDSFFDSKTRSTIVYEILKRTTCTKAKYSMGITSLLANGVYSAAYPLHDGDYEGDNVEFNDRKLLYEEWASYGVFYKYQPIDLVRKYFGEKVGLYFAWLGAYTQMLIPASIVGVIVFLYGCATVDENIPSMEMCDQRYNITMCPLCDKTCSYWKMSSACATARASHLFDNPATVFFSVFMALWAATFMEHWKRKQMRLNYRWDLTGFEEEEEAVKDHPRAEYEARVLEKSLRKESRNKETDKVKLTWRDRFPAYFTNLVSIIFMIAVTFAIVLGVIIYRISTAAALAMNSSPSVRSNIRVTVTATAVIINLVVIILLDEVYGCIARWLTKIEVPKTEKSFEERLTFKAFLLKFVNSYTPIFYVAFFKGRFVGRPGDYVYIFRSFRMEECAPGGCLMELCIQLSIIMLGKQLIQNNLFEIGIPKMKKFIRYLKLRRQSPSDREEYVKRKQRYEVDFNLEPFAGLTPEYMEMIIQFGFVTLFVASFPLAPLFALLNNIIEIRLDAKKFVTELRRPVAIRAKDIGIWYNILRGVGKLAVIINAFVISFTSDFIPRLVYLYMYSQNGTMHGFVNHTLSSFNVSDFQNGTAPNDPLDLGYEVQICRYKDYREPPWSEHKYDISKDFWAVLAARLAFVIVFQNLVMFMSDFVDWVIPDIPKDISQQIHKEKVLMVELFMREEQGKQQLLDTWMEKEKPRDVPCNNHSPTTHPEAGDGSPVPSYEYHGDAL
ANO1 block – blocks the mouse calcium-activated chloride channel TMEM16A; Q8BHY3; HEK293 TMEM16A/YFP iodide influx fluorescence, ionomycin; normalized B-score (activity score, 25-100; higher = stronger inhibition) at 10 µM; 1.2% of 310,000 active; AID 588511;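 active = ratio plate-corrected score three or more library SD toward inhibition, starting fluorescence score within five deviations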;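 note: score derived from kinetic fluorescence span divided by baseline fluorescence per well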
Starred values were filed as active, the others as inactive; i = inactive; / = no result shown.

SMILES | CHT inh | CHT allo act | TMEM16A act | ANO1 block
CC1=C(C)C(O)N(Cc2ccccc2)C1=O (configuration not stated) | i | i | i | i
CCOc1ccc(S(=O)(=O)N(CC)CC(=O)NC2CC2)cc1 | i | i | i | i
COc1ccc(-n2nc3c(N4CCC(C(=O)N5CCC(C)CC5)CC4)nnc(C)c3c2C)cc1 | i | i | i | i
O=C(Nc1ccc(NC(=O)c2ccc([N+](=O)[O-])cc2[N+](=O)[O-])cc1)c1ccco1 | i | i | i | i
CC(C)C(=O)Nc1ccc(NC(=S)NC(=O)c2ccccc2F)cc1 | i | i | i | i
COc1ccccc1C(C(C(=O)c1ccccc1)N1CCOCC1)N1CCOCC1 (configuration not stated) | / | / | i | /
CCOc1cc(/C=N/NC(=O)c2cc(C)[nH]n2)ccc1OC(=O)c1ccc([N+](=O)[O-])cc1 | i | i | / | 100*
Cn1c(-c2ccccc2)c(C=O)c2ccccc21 | i | i | i | i
CC(C)(C)c1cc(-c2csc(Nc3ccccc3)[n+]2Cc2ccc(C(=O)O)cc2)cc(C(C)(C)C)c1O | i | i | i | 100*
COC(=O)C1=C(N)c2ccccc2C1(C#N)c1ccccc1 (configuration not stated) | i | i | -10.4* | i
COc1ccccc1-c1cc(C(=O)N2CCc3ccccc3C2)c2ccccc2n1 | i | i | / | 100*
N=c1n(CCN2CCOCC2)c2ccccc2n1CC(O)COc1ccccc1 (configuration not stated) | i | i | i | i
CCC(C)c1ccc(C(CC)NC(=O)C2CCCO2)cc1 (configuration not stated) | i | i | i | i
COc1ccc(-c2nn(-c3ccccc3)cc2/C=N/NC(=O)c2ccc3c(c2)OCO3)cc1 | i | i | / | i
COc1ccc(CN(C)CC(=O)N(C)CC(=O)Nc2ccccc2Br)cc1F | / | / | i | /
CC(=O)NCCNC(=O)c1ccc(NC2=NC3CS(=O)(=O)CC3S2)cc1 (configuration not stated) | i | i | -12.1* | i
CC(=O)Nc1ccc(S(=O)(=O)N[C@@H](C)C(=O)OCC(=O)Nc2ccc3c(c2)OCCO3)cc1 | / | / | i | /
COC(=O)c1c(C)oc2ccc(N(C(=O)c3ccncc3)S(=O)(=O)c3ccc(C)cc3)cc12 | i | i | i | 100*
Cn1c(N2CCN(c3ccccn3)CC2)nc2c1c(=O)n(Cc1ccc(Cl)cc1)c(=O)n2C | i | i | i | 100*
Cc1ccccc1OCc1nnc(SCC(=O)Nc2ccc3nc(SCC(=O)NC(C)(C)C)sc3c2)n1C | i | i | i | 100*
CC(CC(=O)Nc1ccc(C(N)=O)cc1)c1ccccc1 (configuration not stated) | i | i | i | i
CCOC(=O)c1sc(=S)n(-c2ccccc2)c1N | i | i | i | i
CN(C)CCCNC(=O)C(=O)NCC(c1cccs1)S(=O)(=O)c1ccc(F)cc1 (configuration not stated) | i | i | i | i
CCOC(=O)c1c(NC(=O)/C=C\C(=O)O)sc(C)c1-c1ccccc1 | i | i | i | i
Nc1ccc2nc3c(=O)n(CCc4ccccc4)c(=O)[nH]c3nc2c1 | i | i | -6.58* | i
SMILES | CHT inh | CHT allo act | TMEM16A act | ANO1 block
O=C(Nc1ccc(Br)c(C(F)(F)F)c1)c1ccc(C(F)(F)F)cc1 | i | i | -13.2* | i
CCCn1c(-c2cccs2)nc2nc3ccccc3nc21 | i | i | i | i
COc1cc2c(cc1OC)CN(C(=O)COc1ccccc1[N+](=O)[O-])CC2 | i | i | i | 100*
Cc1ccccc1C1=C/C(=C(\SS/C(C(=O)c2ccc(OCC(=O)O)c(Cl)c2Cl)=C2\C=C(c3ccccc3C)SS2)C(=O)c2ccc(OCC(=O)O)c(Cl)c2Cl)SS1 | / | / | i | /
COc1cc(NC(=O)[C@@H]2CCCN(S(=O)(=O)c3cccc4cccnc34)C2)cc(OC)c1OC | i | i | i | 25*
COc1ccc(C(=O)CSc2nc(C)cc(C)n2)cc1C | i | i | i | i
O=C(CSc1nc2ccc([N+](=O)[O-])cc2[nH]1)NC1CCCCCC1 | i | i | i | 100*
CC1(c2ccc(OC(F)F)cc2)NC(=O)N(CC(=O)Nc2ccc(OC(F)F)cc2)C1=O (configuration not stated) | i | i | -13.6* | i
CC(=O)Nc1ccc(-c2sc(Nc3cccc4ccccc34)n[n+]2-c2ccccc2)cc1 | i | i | -11.8* | i
CCOC(=O)c1c(C)c(C(=O)Nc2ccccc2)c(C)n1CC | i | i | i | i
CC(=O)Nc1cc(C(F)(F)F)ccc1Oc1cccc(Br)c1 | i | i | i | i
CC1CCC(NC(=O)c2cccn2C)CC1 (configuration not stated) | / | / | i | /
CCc1ccc(OCCNC(=O)c2ccccc2SCc2ccc(F)cc2)cc1 | i | i | i | i
CC(C)c1nnc(NC(=O)C2CCCN2C(=O)Nc2cccc(Cl)c2)s1 (configuration not stated) | i | i | i | i
Nc1ccccc1C#CC(=O)c1ccccc1 | i | i | i | i
N#Cc1ccsc1NC(=O)c1ccc(Cl)c([N+](=O)[O-])c1 | -8.74* | i | i | i
COc1ccc(S(=O)(=O)N(Cc2ccc(OC)c(OC)c2)Cc2ccco2)cc1 | i | i | i | 25*
COc1ccc(CCNC(=O)COC(=O)C2CC2C)cc1OC (configuration not stated) | / | / | -41.7* | /
Oc1ccccc1C1=NCCNC(C(F)(F)C(F)F)=C1 | i | i | i | i
CS(=O)(=O)N1CCCCC1CCN1CCCCC1 (configuration not stated) | / | / | i | /
COc1cccc(N2CCN(CC(=O)Nc3nnc(-c4ccccc4)s3)CC2)c1 | i | i | i | 25*
COc1ccc(S(=O)(=O)N2CCC(C(=O)Nc3ccccc3N3CCCCC3)CC2)cc1OC | i | i | i | i
COc1ccc(-c2csc(N(CCCN(C)C)C(=O)c3ccccc3Cl)n2)cc1 | -8.77* | i | i | i
COc1ccc(-c2nn(-c3ccccc3)cc2/C=N/NC(=O)c2ccc(Br)o2)cc1 | i | i | i | 100*
CN1/C(=C/C(=O)CSc2ccccc2C(=O)O)C(C)(C)c2ccccc21 | i | i | i | i
CC1(C)CC(=O)C2=C(C1)OC(N)=C(C#N)C2c1ccccc1[N+](=O)[O-] (configuration not stated) | i | i | -4.63* | i
Cc1ccc(Cl)c(NC(=O)COC(=O)c2cc[n+]([O-])cc2)c1Cl | / | / | i | /
CN(C)S(=O)(=O)c1ccc(S(=O)(=O)N(Cc2ccco2)Cc2ccccc2Cl)cc1 | i | i | -19.4* | i
COc1cccc(CN(C)C(=O)c2cc(-c3ccc(F)cc3)nc3ccccc23)c1 | i | i | i | 100*
COC(=O)[C@@H]1[C@@H](C#N)C2(c3ccccc3-c3ccccc32)N(c2ccc(Cl)cc2)N1C#N | i | i | i | 25*

Source: PubChem
